# Activity calls are given as the source filed them. Unless noted, how the calls were made is not given here.
# Legend:
# [1] = resazurin metabolic signal in HepG2 cells – cell-based, resazurin fluorescence, 24 h, PK04 Diversity Set, profiling panel (AID 1172); conditions: HepG2 viability, higher = more signal; further: test concentration not given here
# [2] = budding yeast growth changes without added modifier – OD600, strain BY4716, 24 h, basal condition, primary screen (AID 1173); conditions: S. cerevisiae BY4716 growth, OD600, 24 h; higher = more signal, called active from +8 up or from −8 down
# [3] = viability profiling in MM1S myeloma cells – cell-based, resazurin fluorescence, basal, 24 h, PK04 Diversity Set, profiling panel (AID 1174); conditions: higher = more signal, called active from +8 up or from −8 down;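 further: MM1S multiple myeloma cell line; test concentration not given here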
# [4] = target: Dihydroorotate dehydrogenase (quinone), mitochondrial (Plasmodium falciparum (isolate 3D7)) (UniProt Q08210); assay: inhibition of P. falciparum DHODH – biochemical, C-terminal His tag, absorbance 600 nm, primary screen (AID 1175); conditions: PfDHODH enzyme, DCIP absorbance 600 nm; higher = more signal, called active from +8 up or from −8 down;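 further: recombinant parasite enzyme with a five histidine tag at its C terminus; test concentration not given here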
# Sequence of Dihydroorotate dehydrogenase (quinone), mitochondrial (Plasmodium falciparum (isolate 3D7)) (Q08210 whole entry, looked up): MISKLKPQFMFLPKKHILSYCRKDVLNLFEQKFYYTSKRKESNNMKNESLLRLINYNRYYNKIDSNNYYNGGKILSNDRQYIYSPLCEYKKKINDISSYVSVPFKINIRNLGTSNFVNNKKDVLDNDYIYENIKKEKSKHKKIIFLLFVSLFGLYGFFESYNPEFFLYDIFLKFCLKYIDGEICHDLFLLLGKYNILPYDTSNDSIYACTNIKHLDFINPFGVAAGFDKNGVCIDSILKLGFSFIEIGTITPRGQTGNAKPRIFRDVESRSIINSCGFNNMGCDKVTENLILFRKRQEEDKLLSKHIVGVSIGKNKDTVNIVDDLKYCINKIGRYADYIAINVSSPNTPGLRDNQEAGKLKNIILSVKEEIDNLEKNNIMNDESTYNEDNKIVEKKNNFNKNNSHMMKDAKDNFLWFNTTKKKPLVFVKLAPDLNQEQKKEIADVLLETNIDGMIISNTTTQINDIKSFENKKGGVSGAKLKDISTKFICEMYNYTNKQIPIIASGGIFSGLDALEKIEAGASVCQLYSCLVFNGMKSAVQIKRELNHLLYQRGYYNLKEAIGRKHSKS
# [5] = inhibition of PAO1 biofilm formation – strain PAO1, LB-PBS medium, absorbance 600 nm, primary screen (AID 1176); further: test concentration not given here; conditions: P. aeruginosa PAO1 growth/biofilm, A600, 12 h; higher = more signal
# [6] = growth modulation of vineyard yeast isolate – strain RM11-1a, OD600, basal, 24 h, primary screen (AID 1177);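 further: cultures grown under basal conditions with no added stressor; test concentration not given here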; conditions: S. cerevisiae RM11-1a growth, OD600, 24 h; higher = more signal, called active from +8 up or from −8 down
# [7] = growth of efflux-deficient E. coli DRC39 – strain DRC39, OD650, 24 h, E. coli filamentation inducers, primary screen (AID 1178);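 further: growth measured as culture turbidity by optical density at 650 nm; test concentration not given here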; conditions: E. coli DRC39 acrAB, higher = more signal, called active from +8 up or from −8 down
# [8] = growth of efflux-deficient E. coli DRC39 – strain DRC39, OD650, 48 h, E. coli filamentation inducers, primary screen (AID 1179);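 further: screen aims at cell division blockers that make cells filament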; conditions: E. coli DRC39 delta-acrAB growth, higher = more signal, called active from +8 up or from −8 down
# [9] = viability profiling in RPMI8226 myeloma cells – cell-based, resazurin fluorescence, basal, 24 h, PK04 Diversity Set, profiling panel (AID 1180); conditions: higher = more signal;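 further: RPMI8826 multiple myeloma cell line at 5000 cells per well; test concentration not given here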
# [10] = target: E3 ubiquitin-protein ligase XIAP (Homo sapiens) (UniProt P98170); assay: small molecules binding XIAP protein – biophysical, small-molecule microarray, fluorescence 635 nm, primary screen (AID 1181); conditions: higher = more signal;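 further: score merges 667 nm emission and signal to noise over triplicate slides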
# Sequence of E3 ubiquitin-protein ligase XIAP (Homo sapiens) (P98170 whole entry, looked up): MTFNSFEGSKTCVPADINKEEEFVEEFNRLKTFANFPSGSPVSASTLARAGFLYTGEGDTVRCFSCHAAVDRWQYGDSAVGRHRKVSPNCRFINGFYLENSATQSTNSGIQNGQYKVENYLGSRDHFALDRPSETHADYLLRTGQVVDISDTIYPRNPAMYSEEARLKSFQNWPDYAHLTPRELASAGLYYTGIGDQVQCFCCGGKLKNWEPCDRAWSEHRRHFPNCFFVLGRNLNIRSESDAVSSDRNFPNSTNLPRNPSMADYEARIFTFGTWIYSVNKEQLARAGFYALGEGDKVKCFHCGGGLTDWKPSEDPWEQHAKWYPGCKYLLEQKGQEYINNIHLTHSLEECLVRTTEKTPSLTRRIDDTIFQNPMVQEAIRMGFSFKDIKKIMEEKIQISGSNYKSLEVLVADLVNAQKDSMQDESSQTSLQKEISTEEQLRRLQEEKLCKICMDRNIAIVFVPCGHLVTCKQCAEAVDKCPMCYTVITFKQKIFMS
SMILES,z-score [1],z-score [2],z-score [3],composite z-score [4],z-score [5],z-score [6],z-score [7],z-score [8],z-score [9],composite z-score [10]
COCCOC(=O)N1C(=O)[C@@]2(c3cc(C#Cc4ccc(OC)cc4)ccc31)[C@H](C(=O)N1CCc3cc(OC)c(OC)cc3C1)[C@H]1C(=O)O[C@H](c3ccccc3)[C@H](c3ccccc3)N1[C@@H]2c1ccc(OCCO)cc1,-0.562,1.39 (inactive),-0.12 (inactive),-0.0739 (inactive),1.27 (inactive),2.92 (inactive),-0.997 (inactive),-1.19 (inactive),0.54,0.365
O=C(NCc1ccccc1)[C@]1(Cc2ccccc2)N=C(c2ccc(OCCCO)cc2)O[C@@H]1c1ccccc1,0.455,1.41 (inactive),-1.91 (inactive),1.8 (inactive),1.19 (inactive),3.75 (inactive),0.653 (inactive),-0.642 (inactive),-1.79,0.0871
O=C1O[C@@H](c2ccccc2)[C@@H](c2ccccc2)N2[C@@H](c3ccc(O)cc3)[C@]3(C(=O)Nc4ccc(C#CC5=CCCCC5)cc43)[C@@H](C(=O)Nc3nc4ccccc4s3)[C@H]12,0.235,-0.826 (inactive),-0.139 (inactive),-0.504 (inactive),2.14 (inactive),0.137 (inactive),0.591 (inactive),0.986 (inactive),-0.595,-0.0925
C[C@H]1ON(c2ccccc2)[C@@H](c2ccccc2)[C@@H]1C(=O)N1C(=O)OC[C@@H]1c1ccccc1,0.565,0.551 (inactive),0.715 (inactive),-0.199 (inactive),-0.189 (inactive),1.5 (inactive),0.259 (inactive),-0.0075 (inactive),0.942,-0.123
CCOc1cc(C(O)C2C=CC3C(=O)NC(=O)C3N2Nc2ccccn2)ccc1O (stereo not given),-1.35,1.67 (inactive),-1.33 (inactive),0.21 (inactive),0.599 (inactive),0.24 (inactive),-1.17 (inactive),-0.0662 (inactive),-0.672,0.0652
CN(C)C(=O)[C@@]1(CCS(=O)(=O)c2ccccc2)N=C(c2ccc(OCCCO)cc2)O[C@H]1c1ccccc1CN=[N+]=[N-],1.01,-1.19 (inactive),0.958 (inactive),0.307 (inactive),-0.385 (inactive),-0.791 (inactive),1.13 (inactive),0.802 (inactive),0.251,-0.0381
C[N+](C)(C)CCCCCCNC(=O)[C@@H]1C[C@@H]2C(=O)NCC(=O)N2[C@@H]1c1ccc(O)cc1,0.811,0.0566 (inactive),0.562 (inactive),-1.45 (inactive),-0.447 (inactive),0.311 (inactive),0.182 (inactive),0.128 (inactive),0.203,-0.128
CCCC=C(CCC)[C@@H](NS(=O)(=O)c1cccc2cccnc12)c1ccc(C(=O)OC)cc1,0.582,1.35 (inactive),0.058 (inactive),-0.0345 (inactive),0.371 (inactive),1.04 (inactive),0.134 (inactive),-0.754 (inactive),0.0013,0.67
O=C1c2ccccc2[C@](Cc2ccccc2I)(C(=O)NC2CC2)[C@H](c2ccc(CO)cc2)N1Cc1ccccc1Cl,0.197,0.504 (inactive),-0.405 (inactive),0.37 (inactive),0.925 (inactive),1.9 (inactive),0.258 (inactive),-0.507 (inactive),-0.506,0.0432
NC(=O)NCC#Cc1ccc2c(c1)[C@]1(C(=O)N2)[C@H](c2ccc(O)cc2)N2[C@H](c3ccccc3)[C@H](c3ccccc3)OC(=O)[C@H]2[C@@H]1C(=O)NC[C@H](O)c1ccccc1,0.22,-0.683 (inactive),0.953 (inactive),-0.494 (inactive),-0.136 (inactive),-0.0444 (inactive),0.203 (inactive),0.841 (inactive),0.82,0.045
CCCC[C@H]1OB(O)C[C@H]2C1=C(COc1ccccc1)Cn1c(=O)n(-c3ccccc3)c(=O)n12,-0.0243,-6.02 (inactive),-0.0638 (inactive),-2.51 (inactive),0.294 (inactive),0.458 (inactive),0.232 (inactive),0.0306 (inactive),-0.0851,-0.327
C=CCC(OC(C)=O)[C@@H]1[C@@H](N(Cc2cc3ccccc3o2)C(=O)Cc2ccc(OC)cc2)c2cc(OCCCO)ccc2N1C(=O)c1ccc(-c2ccccc2)cc1 (stereo not given in full),-0.877,-0.464 (inactive),1.05 (inactive),0.849 (inactive),-0.558 (inactive),0.275 (inactive),0.66 (inactive),0.16 (inactive),0.337,-0.0575
CC(C)N1C(=O)c2ccccc2[C@](C)(C(=O)O)[C@@H]1c1ccc(CO)cc1,0.536,-0.942 (inactive),-0.0713 (inactive),-0.218 (inactive),0.332 (inactive),0.595 (inactive),0.0212 (inactive),0.421 (inactive),0.125,0.0767
NC(=O)NCC#Cc1ccc2c(c1)[C@]1(C(=O)N2)[C@H](c2ccc(O)cc2)N2[C@H](c3ccccc3)[C@H](c3ccccc3)OC(=O)[C@H]2[C@@H]1C(N)=O,-0.49,-0.297 (inactive),-0.226 (inactive),-0.552 (inactive),0.185 (inactive),0.603 (inactive),0.968 (inactive),0.936 (inactive),-0.11,0.074
CC(C)C[C@@H]1NC(=O)[C@@]23C(=O)N[C@@H](Cc4ccccc4)C2[C@H](C)[C@@]2(C)O[C@H]2C3/C=C/C/C=C\CNC(=O)[C@@H]2CCCN2C1=O (stereo not given in full),-0.462,-0.47 (inactive),0.17 (inactive),-0.487 (inactive),0.577 (inactive),-0.0014 (inactive),-0.536 (inactive),-0.146 (inactive),-0.39,-0.207
COC(=O)c1c(CC[C@@H](CO)NC(=O)N[C@@H](C)Cn2cc(C3(O)CCCC3)nn2)oc(C(C)=O)c1C(=O)OC,-1.1,-0.724 (inactive),-0.345 (inactive),-3.31 (inactive),0.0793 (inactive),-0.429 (inactive),-0.0257 (inactive),-0.687 (inactive),-0.88,-0.184
O=C1N(CCS(=O)(=O)c2ccccc2)Cc2ccccc2C[C@@]12COC(c1ccc(OCCCO)cc1)=N2,0.0549,1.58 (inactive),-5.12 (inactive),-0.211 (inactive),0.0379 (inactive),2.14 (inactive),0.862 (inactive),-0.691 (inactive),-3.43,0.167
CCCCC(=C=CC[C@H](O)c1ccccc1OCCO)C[C@H](O)c1ccccn1,0.973,-1.8 (inactive),0.843 (inactive),-1.36 (inactive),0.0235 (inactive),0.0401 (inactive),0.917 (inactive),0.726 (inactive),1.13,0.104
[N-]=[N+]=NCc1ccccc1C[C@]1(C(=O)NCCN2CCOCC2)COC(c2ccc(OCCCO)cc2)=N1,-0.801,-1.36 (inactive),-1.28 (inactive),0.456 (inactive),0.535 (inactive),-0.383 (inactive),0.786 (inactive),0.0653 (inactive),0.106,-0.0125
COCCOC(=O)N1C(=O)[C@@]2(c3cc(C#CCC(C(=O)OC)C(=O)OC)ccc31)[C@H](C(=O)N1CCCCCCC1)[C@H]1C(=O)O[C@H](c3ccccc3)[C@H](c3ccccc3)N1[C@@H]2c1ccc(O)cc1,-0.124,-0.0861 (inactive),1.09 (inactive),1.49 (inactive),0.1 (inactive),0.451 (inactive),-0.543 (inactive),-0.86 (inactive),0.646,0.312
CCOC(=O)C[C@H]1[C@H](OC(=O)Cc2ccc3c(c2)OCO3)[C@@H](NC(=O)c2ccccc2)c2cc(OCCCO)ccc2N1C(=O)c1ccccc1,-0.688,-0.271 (inactive),0.103 (inactive),-1.11 (inactive),0.0885 (inactive),0.0859 (inactive),0.31 (inactive),0.676 (inactive),-0.19,-0.309
CCN(CC)c1ccc(N2CC=CC34O[C@@H]5/C=C\CCCOC(=O)C5[C@H]3C(=O)N(CCCCCCO)[C@@H]4C2=O)cc1 (stereo not given in full),-0.574,-1.14 (inactive),0.93 (inactive),-2.09 (inactive),-0.869 (inactive),-1.78 (inactive),0.318 (inactive),0.901 (inactive),0.79,-0.083
CCOC(=O)C1=CC[C@@H](c2cccc(Br)c2)N(S(=O)(=O)c2ccc(C)cc2)[C@H]1c1ccc([N+](=O)[O-])cc1,0.157,0.25 (inactive),-0.343 (inactive),-1.26 (inactive),0.449 (inactive),-0.403 (inactive),-0.837 (inactive),-0.0589 (inactive),-1.14,-0.27
COC(=O)[C@]1(Cc2ccccc2CN=[N+]=[N-])N=C(c2ccc(OCCCO)cc2)O[C@@H]1c1ccccc1CN=[N+]=[N-],-1.27,0.803 (inactive),-3.36 (inactive),1.36 (inactive),3.93 (inactive),2.92 (inactive),2.1 (inactive),1.6 (inactive),-4.23,-0.0025
OCc1ccc(-c2cc[n+](Cc3cccc(OC(F)(F)F)c3)cc2)cc1,-0.0785,-0.615 (inactive),-0.297 (inactive),-5.09 (inactive),0.282 (inactive),-0.327 (inactive),0.188 (inactive),0.147 (inactive),-0.784,0.222
